{
  "source": "PubChem BioAssay (EPA / NIEHS)",
  "note": "Records with an inconclusive call do not appear. The source made the active and inactive calls. How the source made its calls: active means hit-call score of the fitted dose curve at least 0.9, where 1 is the maximum; inconclusive means response in the unintended direction; inactive means score below 0.9.",
  "data": [
    {"molecular_target": "human Dual Specificity Protein Phosphatase 3 (DUSP3), DUSP3 (gene 1845) (UniProt P51452)", "sequence (P51452 whole entry, looked up)": "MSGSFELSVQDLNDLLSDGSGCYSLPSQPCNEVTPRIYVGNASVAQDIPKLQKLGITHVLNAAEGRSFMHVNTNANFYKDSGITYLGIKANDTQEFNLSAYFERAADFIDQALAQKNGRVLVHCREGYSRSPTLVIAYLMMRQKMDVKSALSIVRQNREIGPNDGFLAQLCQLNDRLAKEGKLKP", "assay": "NVS_ENZ_hDUSP3: NovaScreen (NVS) Enzymatic Assay for human Dual Specificity Protein Phosphatase 3 (DUSP3) (AID 2283152)", "how_it_was_run": "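Cell-free fluorescence-intensity enzyme activity assay with recombinant protein and substrate; loss of signal fitted relative to DMSO baseline. Primary screen in duplicate at 25 uM, actives then run in concentration series; measured 0 h after dosing.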", "values": [
      {"smiles": "O=C1OC2(c3ccc(O)cc3Oc3cc(O)ccc32)c2ccccc21", "AC50": "23.6 µM (active)"},
      {"smiles": "CCCCCCCCOC(C)=O", "AC50": "25 µM (active)"},
      {"smiles": "O=C(c1ccc(OCCN2CCCCC2)cc1)c1c(-c2ccc(O)cc2)sc2cc(O)ccc12", "AC50": "12.6 µM (active)"},
      {"smiles": "NC(=O)NC(N)=O", "AC50": "25 µM (active)"},
      {"smiles": "CC/C(=C(\\c1ccccc1)c1ccc(OCCN(C)C)cc1)c1ccccc1", "outcome": "inactive"},
      {"smiles": "CC/C=C\\C#N", "AC50": "40.4 µM (active)"}
    ]},
    {"molecular_target": "human Esterase Plasma (ES), BCHE (gene 590) (UniProt P06276)", "sequence (P06276 whole entry, looked up)": "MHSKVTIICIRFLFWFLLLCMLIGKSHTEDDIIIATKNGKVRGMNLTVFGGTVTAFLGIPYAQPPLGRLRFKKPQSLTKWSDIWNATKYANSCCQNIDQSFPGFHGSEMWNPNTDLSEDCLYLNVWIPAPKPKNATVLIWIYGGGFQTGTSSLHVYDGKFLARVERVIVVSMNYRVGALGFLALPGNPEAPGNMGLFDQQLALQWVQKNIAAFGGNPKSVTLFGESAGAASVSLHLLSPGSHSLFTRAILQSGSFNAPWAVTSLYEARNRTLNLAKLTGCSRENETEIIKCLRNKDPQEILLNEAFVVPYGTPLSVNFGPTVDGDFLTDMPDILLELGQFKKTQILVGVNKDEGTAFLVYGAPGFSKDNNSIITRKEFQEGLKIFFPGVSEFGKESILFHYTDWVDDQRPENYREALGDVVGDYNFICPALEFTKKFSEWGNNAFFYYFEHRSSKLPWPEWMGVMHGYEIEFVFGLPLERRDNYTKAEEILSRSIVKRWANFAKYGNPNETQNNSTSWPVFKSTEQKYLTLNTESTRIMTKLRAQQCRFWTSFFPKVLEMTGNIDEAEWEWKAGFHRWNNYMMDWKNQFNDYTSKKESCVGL", "assay": "NVS_ENZ_hES: NovaScreen (NVS) Enzymatic Assay for human Esterase Plasma (ES) (AID 2283157)", "description": "NVS_ENZ_hES is a biochemical, single-readout assay that uses extracted gene-proteins from Human plasma in a cell-free assay. Measurements were taken 0.25 hour after chemical dosing in a 96-well plate.NVS_ENZ_hES is one of one assay component(s) measured or calculated from the NVS_ENZ_hES assay. It is designed to make measurements of enzyme activity, a form of enzyme reporter, as detected with absorbance signals by Colorimetric technology.Data from the assay component NVS_ENZ_hES was analyzed into 1 assay endpoint. This assay endpoint, NVS_ENZ_hES, was analyzed in the positive analysis fitting direction relative to DMSO as the negative control and baseline of activity. Using a type of enzyme reporter, loss-of-signal activity can be used to understand changes in the enzymatic activity as they relate to the gene BCHE. Furthermore, this assay endpoint can be referred to as a primary readout, because this assay has produced multiple assay endpoints where this one serves a enzymatic activity function. To generalize the intended target to other relatable targets, this assay endpoint is annotated to the esterase intended target family, where the subfamily is pseudocholinesterase.\nBinding assays used specific radioligands (tritiated, iodinated) with non-radioactive competitive displacement ligands in agonist or antagonist protocols (as indicated) and various reference compounds and inhibitors to titrate specific binding to receptors and transporters. Most enzyme assays (CYPs, kinases, phosphatases, proteases, HDACs) used recombinant protein and specific substrates (fluorescence mostly, some colorimetric and radioactive) and inhibitors, followed by a biochemical separation of substrate and product. All assays for the biochemical HTS were initially run in duplicate at a single concentration (10 uM for CYP450 assays and 25 uM for all others). Assay-chemical combinations meeting a pre-defined threshold (e.g., 30% inhibition and other criteria defined below) were then run in singleton concentration-response format with maximum concentration of 20 uM for CYPs and 50 uM for all others. […]", "values": [
      {"smiles": "O=C1OC2(c3ccc(O)cc3Oc3cc(O)ccc32)c2ccccc21", "outcome": "inactive"},
      {"smiles": "O=C(c1ccc(OCCN2CCCCC2)cc1)c1c(-c2ccc(O)cc2)sc2cc(O)ccc12", "outcome": "inactive"},
      {"smiles": "CC/C=C\\C#N", "outcome": "inactive"}
    ]},
    {"molecular_target": "human Ephrin type-A Receptor 1 (EphA1), EPHA1 (gene 2041) (UniProt P21709)", "sequence (P21709 whole entry, looked up)": "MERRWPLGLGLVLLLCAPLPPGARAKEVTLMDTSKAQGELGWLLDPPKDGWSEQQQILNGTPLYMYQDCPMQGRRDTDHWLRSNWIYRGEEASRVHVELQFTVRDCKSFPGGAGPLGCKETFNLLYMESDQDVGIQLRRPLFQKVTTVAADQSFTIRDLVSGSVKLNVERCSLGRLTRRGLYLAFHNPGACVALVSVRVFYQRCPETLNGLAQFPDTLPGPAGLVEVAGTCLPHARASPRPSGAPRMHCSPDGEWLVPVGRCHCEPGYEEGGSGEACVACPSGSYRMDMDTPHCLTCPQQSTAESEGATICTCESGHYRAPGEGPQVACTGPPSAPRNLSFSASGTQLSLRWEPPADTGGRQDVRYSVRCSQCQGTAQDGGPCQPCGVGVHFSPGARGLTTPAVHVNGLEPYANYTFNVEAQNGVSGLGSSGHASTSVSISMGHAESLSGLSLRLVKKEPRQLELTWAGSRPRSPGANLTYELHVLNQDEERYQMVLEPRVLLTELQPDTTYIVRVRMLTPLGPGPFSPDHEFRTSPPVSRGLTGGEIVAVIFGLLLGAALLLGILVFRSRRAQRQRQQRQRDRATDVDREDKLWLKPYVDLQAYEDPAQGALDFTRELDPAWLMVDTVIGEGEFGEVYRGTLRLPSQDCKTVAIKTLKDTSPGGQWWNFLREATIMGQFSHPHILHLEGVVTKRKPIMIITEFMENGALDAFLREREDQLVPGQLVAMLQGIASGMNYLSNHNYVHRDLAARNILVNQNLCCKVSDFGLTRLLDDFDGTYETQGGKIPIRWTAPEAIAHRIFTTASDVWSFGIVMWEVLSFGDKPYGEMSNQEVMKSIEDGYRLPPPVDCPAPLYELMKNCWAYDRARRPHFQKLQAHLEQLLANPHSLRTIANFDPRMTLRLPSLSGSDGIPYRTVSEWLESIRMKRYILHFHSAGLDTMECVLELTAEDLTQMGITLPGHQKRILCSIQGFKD", "assay": "NVS_ENZ_hEphA1: NovaScreen (NVS) Enzymatic Assay for human Ephrin type-A Receptor 1 (EphA1) (AID 2283158);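 further: activity is signal loss versus DMSO meaning EphA1 kinase inhibition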", "how_it_was_run": "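Biochemical kinase assay run cell-free; 1 h incubation; readout is fluorescence with mobility-shift separation of product. Concentration-response up to 50 uM for actives from a 25 uM screen.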", "values": [
      {"smiles": "O=C(c1ccc(OCCN2CCCCC2)cc1)c1c(-c2ccc(O)cc2)sc2cc(O)ccc12", "outcome": "inactive"},
      {"smiles": "CC(=O)C1C(=O)C=C(C)OC1=O", "note": "(centres undefined)", "AC50": "39.1 µM (active)"},
      {"smiles": "C1COCO1", "outcome": "inactive"},
      {"smiles": "CCCCCCCC1CCCC1=O", "note": "(centres undefined)", "outcome": "inactive"},
      {"smiles": "CCC(CC)CO", "outcome": "inactive"},
      {"smiles": "CC(CO)(CO)[N+](=O)[O-]", "outcome": "inactive"},
      {"smiles": "Nc1ccc(N)c([N+](=O)[O-])c1", "outcome": "inactive"},
      {"smiles": "Cc1cc(N)n(-c2ccccc2)n1", "outcome": "inactive"},
      {"smiles": "CCOC(=O)C(=O)OCC", "outcome": "inactive"},
      {"smiles": "NC(=O)c1c(Cl)cccc1Cl", "outcome": "inactive"},
      {"smiles": "NC(=O)NC(N)=O", "outcome": "inactive"},
      {"smiles": "N#CCCCC(C#N)CCC#N", "note": "(centres undefined)", "outcome": "inactive"},
      {"smiles": "C=C(C)C(=O)OCCC[Si](OC)(OC)OC", "AC50": "25 µM (active)"},
      {"smiles": "CC(C)OB(OC(C)C)OC(C)C", "outcome": "inactive"},
      {"smiles": "CC/C(=C(\\c1ccccc1)c1ccc(OCCN(C)C)cc1)c1ccccc1", "outcome": "inactive"},
      {"smiles": "N#CCCNCCC#N", "AC50": "21.8 µM (active)"},
      {"smiles": "Cc1ccc(C(C)(C)O)cc1", "AC50": "44.3 µM (active)"},
      {"smiles": "c1ccc(Sc2ccccc2)cc1", "outcome": "inactive"},
      {"smiles": "CCOC(=O)C=Cc1ccccc1", "outcome": "inactive"},
      {"smiles": "CC1(C)CC(=O)CC(C)(C)N1", "outcome": "inactive"}
    ]}
  ]
}
